Most compounds without a hit are left out; they make up all but 27% or so of the library.
CYP2C19 activ – human CYP2C19 activators, primary screen, biochemical, luminescence; Cytochrome P450 2C19 (Homo sapiens), P33261; AID 1025, 2008; recombinant CYP2C19, luciferin-H EGE luminescence; active compounds read high; 0 = fully inhibited enzyme, 1 = untreated enzyme; activation factor at 5 µM; 96,000 tested, under 10 active;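 active = activation factor of at least 2 at 5 µM in the primary screen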;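 note: 0 = wells with 2.5 mM tranylcypromine and 1 = vehicle-only wells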
Target sequence (P33261 whole entry, looked up): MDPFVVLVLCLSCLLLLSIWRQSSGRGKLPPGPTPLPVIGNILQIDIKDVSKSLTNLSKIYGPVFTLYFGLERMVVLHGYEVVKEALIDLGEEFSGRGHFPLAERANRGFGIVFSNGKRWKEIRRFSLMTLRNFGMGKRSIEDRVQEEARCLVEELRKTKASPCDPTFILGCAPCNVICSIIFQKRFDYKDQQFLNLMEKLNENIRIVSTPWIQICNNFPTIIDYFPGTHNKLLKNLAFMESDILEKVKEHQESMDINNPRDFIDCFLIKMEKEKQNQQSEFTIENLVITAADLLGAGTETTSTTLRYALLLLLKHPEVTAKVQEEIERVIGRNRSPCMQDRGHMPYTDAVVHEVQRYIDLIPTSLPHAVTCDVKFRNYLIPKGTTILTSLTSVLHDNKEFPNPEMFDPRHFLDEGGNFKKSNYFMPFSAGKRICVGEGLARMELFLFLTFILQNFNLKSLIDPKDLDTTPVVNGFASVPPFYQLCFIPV
Cav3 T inh – Cav3.2 calcium influx blockers – cell-based, Fluo-4 calcium fluorescence, FDSS, MLSMR library, primary screen; Cav3.2-expressing cells; active compounds read low; B-score at 10 µM; Voltage-dependent T-type calcium channel subunit alpha-1H (Homo sapiens), O95180; 100,000 tested, 4% active;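 active = single-dose well whose peak fluorescence ratio is a statistical outlier from its plate by either plate-standardised score or position-corrected B-score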
CYP2C9 act – human CYP2C9 activators, primary screen, biochemical, luminescence; Cytochrome P450 2C9 (Homo sapiens), P11712; recombinant CYP2C9, luciferin-H conversion; active compounds read high; factor 1 = untreated enzyme, 0 = blocked; activation factor at 5 µM; 96,000 tested, 1.4% active; AID 1024, 2008;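 active = activation factor of 2 or more for CYP2C9 at a 5 µM dose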;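 note: 0 = sulfaphenazole-blocked wells and 1 = vehicle-only wells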
CYP2C9 inh – blockers of cytochrome P450 2C9 activity – biochemical, luminescence, ADME assay, primary screen; P11712; CYP2C9 Supersomes, luciferin-H conversion; inhibition, % at 5 µM; 96,000 tested, 20% active;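 active = blocking of liver enzyme CYP2C9 beyond about 50% at 5 µM, limit read from the data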
CYP2C19 inhib – blockers of cytochrome P450 2C19 activity – biochemical, luminescence, ADME assay, primary screen; CYP2C19 Supersomes, luciferin-H EGE luminescence, 30 min; inhibition, % at 5 µM; 96,000 tested, 21% active;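 active = CYP2C19 inhibition above a set limit at 5 µM in the primary screen, cut at about 50% in these data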;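 note: plate controls were negative control wells for no effect and 2.5 mM tranylcypromine positive control for full effect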
The depositor's hits bear a star.

Screening CC1=C(C(=O)OCc2ccc3c(c2)OCO3)C(c2ccc(F)cc2)NC(=O)N1 (centres undefined) returned CYP2C19 activ 0.7, CYP2C9 act 0.5, CYP2C9 inh 52* and CYP2C19 inhib 33.
Screening O=C(C1CCN(S(=O)(=O)c2cccs2)CC1)N1CCc2ccccc2C1 returned CYP2C19 activ 0.8, Cav3 T inh 0.24, CYP2C9 act 0.9, CYP2C9 inh 8 and CYP2C19 inhib 22.
`Cc1[nH]c(=O)c(C#N)c(C)c1Br` gave CYP2C19 activ 1.1, Cav3 T inh 0.029, CYP2C9 act 1.1, CYP2C9 inh -12 and CYP2C19 inhib -5.
For Cc1cccc(NC(=S)NNC(=S)NCc2ccccc2)c1 the results were CYP2C19 activ 0.9, Cav3 T inh -0.82, CYP2C9 act 0.4, CYP2C9 inh 60* and CYP2C19 inhib 12.
O=[N+]([O-])c1ccc(-n2nncc2-c2ccc(Cl)cc2)cc1 was read as CYP2C19 activ 0.1, Cav3 T inh -3.9, CYP2C9 act 0.5, CYP2C9 inh 54* and CYP2C19 inhib 90*.
`O=C(c1ccc(S(=O)(=O)N2CCOCC2)cc1)N(Cc1ccco1)Cc1cccs1` gave CYP2C19 activ 0.8, Cav3 T inh 0.63, CYP2C9 act 0.6, CYP2C9 inh 42 and CYP2C19 inhib 18.
`Cc1ccccc1NC(=O)C1Cc2ccccc2C(=O)O1` (centres undefined) gave CYP2C19 activ 0.3, Cav3 T inh 0.79, CYP2C9 act 0.8, CYP2C9 inh 16 and CYP2C19 inhib 71*.
CCCNC(=O)c1ccc2nc(-c3ccccc3)c(-c3ccccc3)nc2c1 was read as CYP2C19 activ 0.9, Cav3 T inh -0.64, CYP2C9 act 0.5, CYP2C9 inh 51* and CYP2C19 inhib 7.
`COC(=O)C1=C(COc2ccc(F)cc2)NC(=O)NC1c1ccc(C)cc1C` (centres undefined) gave CYP2C19 activ 1, Cav3 T inh -2.3, CYP2C9 act 1, CYP2C9 inh -2 and CYP2C19 inhib 2.
Screening Cc1cc(NC(=O)COC(=O)c2ccc(S(=O)(=O)N3CCCc4ccccc43)cc2)no1 returned CYP2C19 activ 0.5, Cav3 T inh 0.059, CYP2C9 act 0.3, CYP2C9 inh 66* and CYP2C19 inhib 46.
`CN1c2ccccc2N(C)C1c1ccc2c(c1)OCO2` gave CYP2C19 activ 0.9, Cav3 T inh 0.13, CYP2C9 act 1, CYP2C9 inh -2 and CYP2C19 inhib 5.
Screening COC(=O)c1ccc(C2c3c(n[nH]c3C)C(=O)N2c2ccc(C)cc2)cc1 (centres undefined) returned CYP2C19 activ 0.2, Cav3 T inh -0.25, CYP2C9 act 0.4, CYP2C9 inh 63* and CYP2C19 inhib 77*.
CCC1=C(OC(=O)N(CC)CC)N2C(=O)OC(=NCC(=O)OC)[C@]2(Cc2ccccc2)[C@H]2C1=CC[C@H]1C(=O)NC(=O)[C@H]12 was read as Cav3 T inh -0.37.
`c1cncc(CNc2c3c(nc4nnnn24)CCCC3)c1` gave CYP2C19 activ 0.3, Cav3 T inh 0.084, CYP2C9 act 0.8, CYP2C9 inh 19 and CYP2C19 inhib 68*.
For COc1ccc(CCNC(=O)CN2CCN(c3cccc(C(F)(F)F)c3)CC2)cc1 the results were CYP2C19 activ 0.2, Cav3 T inh -3.6, CYP2C9 act 0.2, CYP2C9 inh 76* and CYP2C19 inhib 76*.
O=C1CCCN1c1cc(Cl)ccc1Cl was read as CYP2C19 activ 1.1, Cav3 T inh -1.2, CYP2C9 act 1.5, CYP2C9 inh -48 and CYP2C19 inhib -15.
For O=C(CN(C(=O)CCC(=O)Nc1nccs1)c1ccc(F)cc1)NCc1ccco1 the results were CYP2C19 activ 0.3, CYP2C9 act 0.7, CYP2C9 inh 32 and CYP2C19 inhib 65*.
Screening Cc1cc(C(=O)Nc2cccc(C(=O)O)c2)oc1C returned CYP2C19 activ 0.3, Cav3 T inh 1.4, CYP2C9 act 0.7, CYP2C9 inh 28 and CYP2C19 inhib 66*.
`CCOC(=O)/C=C1\Nc2ccccc2SC1=O` gave CYP2C19 activ 0.6, Cav3 T inh 0.64, CYP2C9 act 0.5, CYP2C9 inh 49 and CYP2C19 inhib 44.
Cc1nc2ccc(S(=O)(=O)NC(C(=O)N3CCn4c3nc3ccccc34)C(C)C)cc2s1 (centres undefined) was read as CYP2C19 activ 1, Cav3 T inh -0.67, CYP2C9 act 0.9, CYP2C9 inh 11 and CYP2C19 inhib 2.
CCOc1ccc(Br)cc1/C=N/NC(=O)c1ccncc1 was read as CYP2C19 activ 0.1, Cav3 T inh -0.94, CYP2C9 act 0.2, CYP2C9 inh 83* and CYP2C19 inhib 91*.
`Cc1sc2c(c1C)CN(C1CC(C)(C)NC(C)(C)C1)CN2C(=O)c1ccco1` gave CYP2C19 activ 1, CYP2C9 act 1, CYP2C9 inh 3 and CYP2C19 inhib 5.
For COc1cc(OC)c(C#N)c(S(=O)(=O)Cc2ccccc2)c1 the results were CYP2C19 activ 0, Cav3 T inh 1.7, CYP2C9 act 1.4, CYP2C9 inh -44 and CYP2C19 inhib 96*.
Screening COc1cc(OC)nc(NC(=O)NS(=O)(=O)c2ccc(OC(F)(F)F)cc2)n1 returned CYP2C19 activ 0.9, Cav3 T inh 0.36, CYP2C9 act 0.9, CYP2C9 inh 8 and CYP2C19 inhib 8.
Screening CC1CCCC(NC(=O)CCCn2c(=O)[nH]c3cc(Cl)ccc3c2=O)C1C (centres undefined) returned CYP2C19 activ 0.8, Cav3 T inh 0.21, CYP2C9 act 0.6, CYP2C9 inh 44 and CYP2C19 inhib 20.
For Cc1ccccc1C(O)c1ccncc1 (centres undefined) the results were CYP2C19 activ 0.3, Cav3 T inh 1, CYP2C9 act 0.3, CYP2C9 inh 74* and CYP2C19 inhib 68*.
COCCNC(=O)CN1C(=O)CC(C)(C)S(=O)(=O)c2ccccc21 was read as CYP2C19 activ 1.1, Cav3 T inh -0.072, CYP2C9 act 1, CYP2C9 inh 0 and CYP2C19 inhib -12.
Screening Cc1ccc(C(=O)Nc2ccon2)cc1S(=O)(=O)N1CCCC1 returned CYP2C19 activ 0.4, Cav3 T inh 0.14, CYP2C9 act 1, CYP2C9 inh 4 and CYP2C19 inhib 58*.
For O=c1c2ccccc2oc2cc(-c3ccc4[nH]ccc4c3)ccc12 the results were Cav3 T inh 0.0086.
`CCOc1ccc(NC2=NCCC(=O)N2Cc2cccs2)cc1` gave CYP2C19 activ 0.5, Cav3 T inh -0.2, CYP2C9 act 0.4, CYP2C9 inh 56* and CYP2C19 inhib 50*.
Screening CCCOc1ccc(N2CC(C(=O)Nc3ccccc3F)CC2=O)cc1 (centres undefined) returned CYP2C19 activ 1, Cav3 T inh -2.1, CYP2C9 act 0.6, CYP2C9 inh 41 and CYP2C19 inhib 3.
For COCCCNC(=O)Cn1cc(C(C)=O)c2ccccc21 the results were CYP2C19 activ 1, Cav3 T inh -0.039, CYP2C9 act 0.9, CYP2C9 inh 11 and CYP2C19 inhib 4.
`Cc1ccc(C2=CSC3=NCCN23)c(C)c1` gave CYP2C19 activ 0.4, Cav3 T inh -0.16, CYP2C9 act 1, CYP2C9 inh 2 and CYP2C19 inhib 56*.
